# From PubChem BioAssay AID504727 (Broad Institute, 2011)
# Unmarked numbers belong to inactive results. Active and inactive are the calls of the source.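 The calls were made as follows: active = fitted half-maximal concentration AC50 at or below ten times the highest valid tested dose, with signal falling as DNA is displaced (actives reach about 34 µM in these data); inconclusive = flat fit at moderate signal loss, or poor fit quality; inactive = the rest, including signal rising instead of falling.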
# Assay: acridine orange-DNA binding displacement – biochemical, fluorescence polarization, cherry-picked samples, set 2, artefact control for KSHV LANA DNA-binding inhibitor project, dose response (AID 504727);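 as to activity change, negative = DNA displacement: 0% = median of neutral control wells and -100% = mitoxantrone positive control wells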
# Settings: series mostly up to 35 µM; activity change, negative = DNA displacement: at the top concentration
Compound,"activity change, negative = DNA displacement [%]",AC50
COc1cc(C(=S)N2CCN(c3cccc(Cl)c3)CC2)ccc1O,2.99,
CCCCNc1c2c3c(cccc3n(C)c1=O)C(=O)c1ccccc1-2,,2250 nM (active)
Cc1cc2c(N)cccc2nn1,-2.03,
O=C(O)c1[nH]c2ccccc2c1C(c1cc(Cl)cc([N+](=O)[O-])c1O)c1c(C(=O)O)[nH]c2ccccc12,5.18,
CCN(C(=O)COC(=O)CNS(=O)(=O)c1ccc(SC)c([N+](=O)[O-])c1)C1CCCCC1,0.584,
COc1ccc(N(C(=O)c2ccc(Cl)cc2)C2=CC3CCC(C2)N3C)cc1 (stereo unspecified),4.22,
COc1cc(-c2ccc(Nc3ccccc3C(=O)O)c(OC)c2)ccc1Nc1ccccc1C(=O)O,4.89,
CSCCC(NC(=O)c1ccccc1Cl)C(=O)N1CCCC(C)C1 (stereo unspecified),2.53,
Cc1ccccc1NC(=S)NC(C)CCc1ccccc1 (stereo unspecified),0.759,
CC1CC(C)CN(C(=O)c2ccc3ncsc3c2)C1 (stereo unspecified),1.91,
Cc1cccc(-c2nsc(SCC(=O)Nc3nccs3)n2)c1,3.03,
CC(C(=O)O)N1C(=O)/C(=C/C=C/c2ccco2)SC1=S (stereo unspecified),14.1,
Cc1ccc(OCC(=O)NC(=S)Nc2cccc(NC(=O)c3ccc(Cl)cc3Cl)c2)cc1,0.722,
COc1cccc2[nH]c(C(=O)NC(C)c3ccccc3)cc12 (stereo unspecified),2.83,
COc1ccc(-c2cnc3n2CCCCC3)cc1,5.56,
CCCn1c(SCC(=O)NCc2cccs2)nc2c1c(=O)n(C)c(=O)n2C,5.06,
N#CCCN(CCC#N)C(=O)C1c2ccccc2Oc2ccccc21,-5,
O=C(OCc1ccccc1)N1C=CC2CC1c1c(Cl)cccc12 (stereo unspecified),2.87,
CC(C)Cn1c(N)c(C(=O)CSc2nnc(-c3ccco3)n2C)c(=O)n(C)c1=O,0.267,
O=C(/C=N/NC(=O)c1ccc(Cl)cc1Cl)c1ccccc1,3.49,
CCN(Cc1ccccc1)C(=O)c1cccc(S(=O)(=O)N2CCN(Cc3ccccc3)CC2)c1,6.01,
